Results as given in the supplement of paper PMC10849652.
Of roughly 7,900 targets only a part is listed; those with a hit were picked by preference. About 0.6% of all pairs of compound and target were hits.

Each target was assayed with C=CC(=O)N1CCC[C@@H](n2nc(-c3ccc(Oc4ccccc4)cc3)c3c(N)ncnc32)C1 [ibrutinib] (assay: log2 fold change, soluble protein after heating vs DMSO (PISA); higher = thermal stabilisation; K562 cells, 10 uM, 30 min; active = over 0.2 and 3.5 SD of the protein, either way, in both replicates (recomputed)).
Summary of the method: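 K562 cells at 2×10^6 cells/mL were treated with 10 μM compound for 30 min. Aliquots were heated for 3 min across 48°C-58°C, pooled, and extracted in PBS with 0.5% NP-40 at 4°C; soluble protein was the supernatant after 21,000xg for 90 min. Soluble protein was quantified by TMTpro 16plex LC-MS/MS with channel sums equalised, and reported as log2 fold change in thermal stability against DMSO controls, with values from duplicates.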

Sequence of UniProt O14965 (O14965 whole entry, looked up): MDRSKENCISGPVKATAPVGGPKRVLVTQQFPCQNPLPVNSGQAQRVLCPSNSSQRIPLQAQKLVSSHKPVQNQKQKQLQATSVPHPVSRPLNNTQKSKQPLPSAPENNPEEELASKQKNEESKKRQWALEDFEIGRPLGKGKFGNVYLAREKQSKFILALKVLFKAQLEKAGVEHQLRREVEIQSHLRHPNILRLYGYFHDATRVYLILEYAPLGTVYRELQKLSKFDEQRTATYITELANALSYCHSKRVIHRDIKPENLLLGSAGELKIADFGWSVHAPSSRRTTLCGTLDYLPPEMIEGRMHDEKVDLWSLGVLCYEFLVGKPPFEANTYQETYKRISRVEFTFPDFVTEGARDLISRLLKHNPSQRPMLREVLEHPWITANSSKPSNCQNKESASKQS
Sequence of UniProt Q86WA6 (Q86WA6 whole entry, looked up): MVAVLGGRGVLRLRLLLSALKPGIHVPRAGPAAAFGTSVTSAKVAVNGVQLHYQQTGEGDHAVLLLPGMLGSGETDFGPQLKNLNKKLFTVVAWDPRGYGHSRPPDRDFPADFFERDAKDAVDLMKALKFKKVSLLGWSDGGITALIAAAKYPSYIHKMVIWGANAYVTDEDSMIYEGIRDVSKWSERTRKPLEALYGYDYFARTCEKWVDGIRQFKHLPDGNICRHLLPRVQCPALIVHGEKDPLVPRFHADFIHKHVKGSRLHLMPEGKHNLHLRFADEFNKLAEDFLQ
Sequence of UniProt Q7Z569 (Q7Z569 whole entry, looked up): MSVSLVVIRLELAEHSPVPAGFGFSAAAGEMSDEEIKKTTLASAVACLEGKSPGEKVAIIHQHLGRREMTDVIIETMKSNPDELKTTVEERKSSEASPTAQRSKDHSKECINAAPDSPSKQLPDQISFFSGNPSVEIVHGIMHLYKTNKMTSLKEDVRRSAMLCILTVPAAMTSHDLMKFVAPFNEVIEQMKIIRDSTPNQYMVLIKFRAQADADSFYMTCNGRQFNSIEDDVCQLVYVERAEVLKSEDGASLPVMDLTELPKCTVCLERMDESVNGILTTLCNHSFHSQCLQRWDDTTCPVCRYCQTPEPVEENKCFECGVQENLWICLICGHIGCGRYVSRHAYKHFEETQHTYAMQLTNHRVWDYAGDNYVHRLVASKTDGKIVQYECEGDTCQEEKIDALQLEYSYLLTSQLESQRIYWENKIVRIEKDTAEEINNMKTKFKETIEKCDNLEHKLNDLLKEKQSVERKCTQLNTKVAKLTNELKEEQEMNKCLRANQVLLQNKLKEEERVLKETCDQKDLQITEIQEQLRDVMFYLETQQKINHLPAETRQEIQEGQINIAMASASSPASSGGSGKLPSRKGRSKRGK
Sequence of UniProt Q5T9A4 (Q5T9A4 whole entry, looked up): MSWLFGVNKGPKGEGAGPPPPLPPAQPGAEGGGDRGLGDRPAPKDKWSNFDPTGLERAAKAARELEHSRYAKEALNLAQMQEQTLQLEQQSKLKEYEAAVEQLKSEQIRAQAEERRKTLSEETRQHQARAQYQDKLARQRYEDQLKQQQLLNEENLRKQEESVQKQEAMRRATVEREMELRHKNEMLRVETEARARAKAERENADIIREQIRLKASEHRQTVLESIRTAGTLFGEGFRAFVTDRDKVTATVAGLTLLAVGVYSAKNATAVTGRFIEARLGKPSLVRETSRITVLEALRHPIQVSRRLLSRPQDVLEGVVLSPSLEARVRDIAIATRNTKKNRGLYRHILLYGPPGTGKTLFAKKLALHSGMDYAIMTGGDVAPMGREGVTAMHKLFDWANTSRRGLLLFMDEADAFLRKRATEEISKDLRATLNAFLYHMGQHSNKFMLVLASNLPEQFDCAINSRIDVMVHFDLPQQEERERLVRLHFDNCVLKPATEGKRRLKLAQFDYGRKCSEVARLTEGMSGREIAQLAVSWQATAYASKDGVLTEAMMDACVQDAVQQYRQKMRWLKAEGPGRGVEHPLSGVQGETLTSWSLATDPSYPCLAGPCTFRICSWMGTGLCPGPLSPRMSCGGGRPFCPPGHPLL
Sequence of UniProt P21283 (P21283 whole entry, looked up): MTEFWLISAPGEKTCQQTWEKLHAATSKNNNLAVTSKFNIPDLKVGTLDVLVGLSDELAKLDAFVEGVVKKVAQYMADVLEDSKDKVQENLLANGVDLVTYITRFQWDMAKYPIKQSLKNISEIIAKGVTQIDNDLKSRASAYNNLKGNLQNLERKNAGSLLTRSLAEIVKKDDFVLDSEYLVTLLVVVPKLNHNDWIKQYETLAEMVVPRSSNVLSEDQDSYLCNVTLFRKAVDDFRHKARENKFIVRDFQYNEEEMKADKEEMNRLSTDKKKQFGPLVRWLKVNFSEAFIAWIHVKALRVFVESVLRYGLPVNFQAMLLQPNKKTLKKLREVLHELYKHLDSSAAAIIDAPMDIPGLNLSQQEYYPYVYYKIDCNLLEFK
Sequence of UniProt P55957 (P55957 whole entry, looked up): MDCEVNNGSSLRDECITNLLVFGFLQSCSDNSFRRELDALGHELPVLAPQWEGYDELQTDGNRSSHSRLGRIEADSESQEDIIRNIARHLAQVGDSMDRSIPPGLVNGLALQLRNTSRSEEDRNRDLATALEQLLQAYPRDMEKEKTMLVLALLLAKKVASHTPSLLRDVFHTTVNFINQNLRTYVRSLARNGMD
Sequence of UniProt P53680 (P53680 whole entry, looked up): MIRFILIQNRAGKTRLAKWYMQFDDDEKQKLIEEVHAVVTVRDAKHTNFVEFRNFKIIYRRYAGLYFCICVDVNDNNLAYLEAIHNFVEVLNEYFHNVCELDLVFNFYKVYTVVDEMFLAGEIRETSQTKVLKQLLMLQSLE
Sequence of UniProt Q13444 (Q13444 whole entry, looked up): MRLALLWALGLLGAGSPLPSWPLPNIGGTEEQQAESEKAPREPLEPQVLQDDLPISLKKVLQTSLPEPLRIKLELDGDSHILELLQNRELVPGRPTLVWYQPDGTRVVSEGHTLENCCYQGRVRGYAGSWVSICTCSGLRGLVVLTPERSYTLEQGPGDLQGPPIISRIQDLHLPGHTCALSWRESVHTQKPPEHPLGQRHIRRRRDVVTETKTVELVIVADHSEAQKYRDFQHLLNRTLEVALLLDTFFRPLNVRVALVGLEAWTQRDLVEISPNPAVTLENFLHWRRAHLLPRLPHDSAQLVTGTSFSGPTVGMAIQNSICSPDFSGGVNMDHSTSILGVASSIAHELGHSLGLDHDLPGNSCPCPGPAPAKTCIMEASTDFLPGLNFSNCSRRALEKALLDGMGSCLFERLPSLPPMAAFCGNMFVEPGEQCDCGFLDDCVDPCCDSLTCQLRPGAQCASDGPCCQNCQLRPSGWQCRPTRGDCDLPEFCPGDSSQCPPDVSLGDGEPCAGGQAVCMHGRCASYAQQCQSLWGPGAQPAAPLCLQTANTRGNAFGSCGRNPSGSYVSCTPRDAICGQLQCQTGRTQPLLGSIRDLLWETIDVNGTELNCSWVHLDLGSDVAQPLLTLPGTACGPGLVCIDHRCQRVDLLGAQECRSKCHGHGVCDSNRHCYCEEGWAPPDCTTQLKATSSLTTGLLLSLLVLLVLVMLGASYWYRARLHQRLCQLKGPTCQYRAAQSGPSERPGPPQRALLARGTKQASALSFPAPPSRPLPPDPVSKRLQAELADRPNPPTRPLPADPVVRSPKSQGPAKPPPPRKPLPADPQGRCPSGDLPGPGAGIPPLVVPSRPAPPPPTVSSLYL
Sequence of UniProt P49189 (P49189 whole entry, looked up): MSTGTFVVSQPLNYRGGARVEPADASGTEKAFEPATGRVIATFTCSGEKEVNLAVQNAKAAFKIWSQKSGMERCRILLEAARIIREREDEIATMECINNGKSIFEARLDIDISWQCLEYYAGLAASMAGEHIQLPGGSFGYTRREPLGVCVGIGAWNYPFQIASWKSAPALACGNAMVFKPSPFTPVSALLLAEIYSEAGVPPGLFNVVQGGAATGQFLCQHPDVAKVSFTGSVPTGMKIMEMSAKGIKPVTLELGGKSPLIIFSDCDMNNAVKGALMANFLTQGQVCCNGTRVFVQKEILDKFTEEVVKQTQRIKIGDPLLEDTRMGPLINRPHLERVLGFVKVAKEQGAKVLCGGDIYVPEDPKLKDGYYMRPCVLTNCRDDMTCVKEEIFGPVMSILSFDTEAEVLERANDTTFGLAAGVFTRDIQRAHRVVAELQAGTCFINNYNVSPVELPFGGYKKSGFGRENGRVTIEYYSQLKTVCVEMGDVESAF
Sequence of UniProt Q7Z3C6 (Q7Z3C6 whole entry, looked up): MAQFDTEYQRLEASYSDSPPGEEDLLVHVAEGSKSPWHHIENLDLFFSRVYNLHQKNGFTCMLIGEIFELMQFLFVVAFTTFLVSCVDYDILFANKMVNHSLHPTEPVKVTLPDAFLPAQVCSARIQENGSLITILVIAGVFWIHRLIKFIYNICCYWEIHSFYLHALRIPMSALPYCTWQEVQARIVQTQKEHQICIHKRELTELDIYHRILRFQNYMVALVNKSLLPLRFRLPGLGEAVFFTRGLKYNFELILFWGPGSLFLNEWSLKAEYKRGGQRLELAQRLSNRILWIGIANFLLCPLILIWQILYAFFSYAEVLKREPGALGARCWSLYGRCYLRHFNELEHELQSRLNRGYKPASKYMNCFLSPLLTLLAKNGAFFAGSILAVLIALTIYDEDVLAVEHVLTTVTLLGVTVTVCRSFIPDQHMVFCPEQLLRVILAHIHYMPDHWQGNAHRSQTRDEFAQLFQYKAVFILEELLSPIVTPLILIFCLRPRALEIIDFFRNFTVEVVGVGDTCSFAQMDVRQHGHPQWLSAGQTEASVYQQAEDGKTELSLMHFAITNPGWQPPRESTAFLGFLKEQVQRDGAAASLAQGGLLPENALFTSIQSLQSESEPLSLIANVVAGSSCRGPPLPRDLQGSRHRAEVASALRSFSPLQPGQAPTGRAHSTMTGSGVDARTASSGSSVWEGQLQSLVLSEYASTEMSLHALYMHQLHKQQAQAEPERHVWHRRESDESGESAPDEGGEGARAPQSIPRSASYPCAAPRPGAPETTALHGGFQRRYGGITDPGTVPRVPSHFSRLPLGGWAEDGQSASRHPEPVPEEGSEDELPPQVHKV

log2 fold change, inactive:
AHSA1 (UniProt O95433) -0.043
AARS2 (UniProt Q5JTZ9) -0.025
APOB (UniProt P04114) -0.012
ABCA4 (UniProt P78363) 0.078
ANAPC2 (UniProt Q9UJX6) -0.045
ATP12A isoform 2 (UniProt P54707) 0.009
BRD8 (UniProt Q9H0E9) -0.014
ATP6V1C1 (UniProt P21283) -0.041
BMP2K (UniProt Q9NSY1) 0.071
ALDH9A1 isoform 3 (UniProt P49189) 0.025
ARFGAP2 (UniProt Q8N6H7) -0.064
BRAP (UniProt Q7Z569) -0.066
AP2S1 (UniProt P53680) -0.01
AHCYL1 (UniProt O43865) 0.062
ADAM15 (UniProt Q13444) 0.045
BUB1B isoform 3 (UniProt O60566) -0.039
AP2A1 (UniProt O95782) 0.01
BPHL (UniProt Q86WA6) -0.062
ARAF (UniProt P10398) 0.005
ATAD3B (UniProt Q5T9A4) 0.045
ATG9A (UniProt Q7Z3C6) 0.081
AURKA (UniProt O14965) 0.193
BID isoform 2 (UniProt P55957) 0.008
